Test systems include SK-MEL-2 melanoma; EKVX NSCLC; SN12C renal; UO-31 renal; TK-10 renal; ACHN renal; CAKI-1 renal; A498 renal; CCRF-CEM leukemia; MOLT-4 leukemia.
What all share (experiment): NCI-60 one-dose screen, 48 h (100 = growth as untreated, 0 = no growth, -100 = all killed)
Common to all, as to conditions: 10 µM unless noted

Structures are written as SMILES. This is part of a sample that, as a whole, favours compounds with a hit. Of some 83,000 tested, about 20% had one in any assay.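 Treatment: one concentration, 48 hours, 96-well format. Scoring: percent growth, with anything below 10 considered active.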 Values without a mark were called inactive. Activity calls are given as the source filed them.

`Cc1c(C(=O)Nc2ccccc2F)sc2c(=O)[nH]cnc12`: the growth was 53.9% in the experiment with SK-MEL-2 melanoma; 91% with EKVX NSCLC; 96.2% with SN12C renal; 74.6% in the experiment on UO-31 renal; 90.8% in the experiment with TK-10 renal; 102% in the experiment with ACHN renal. The growth in the experiment on CAKI-1 renal is 74.7%; in the experiment on A498 renal it was 99.6%; in the experiment with CCRF-CEM leukemia, 90.4%; in the experiment with MOLT-4 leukemia, 82%.
With `CCCCCCCCN=C(NCCCCCCCC)SCc1cccc2ccccc12`, the growth in the experiment on SK-MEL-2 melanoma was -89.8% (active); with EKVX NSCLC, -66.4% (active); with SN12C renal, -88.1% (active); in the experiment on UO-31 renal, -57.2% (active); in the experiment on TK-10 renal, -94.8% (active); in the experiment on ACHN renal, -91.8% (active). Also, the growth in the experiment with CAKI-1 renal is -84.9% (active); with A498 renal it was -80.4% (active); in the experiment with CCRF-CEM leukemia, -2.17% (active); in the experiment on MOLT-4 leukemia it was -11% (active).
Regarding `NC(CCC(=O)NC(CS)C(=O)NCC(=O)O)C(=O)O` (stereo not given), the growth in the experiment with SK-MEL-2 melanoma was 100%; in the experiment with EKVX NSCLC, 99.8%; in the experiment on SN12C renal, 108%; with UO-31 renal, 85.9%; in the experiment with TK-10 renal, 154%; in the experiment on ACHN renal, 104%. Further, the growth in the experiment with CAKI-1 renal is 100%; in the experiment with A498 renal, 127%; in the experiment with CCRF-CEM leukemia it was 121%; in the experiment with MOLT-4 leukemia, 102%.
Turning to `C#Cc1cccc(Nc2nc3cc([N+](=O)[O-])ccc3nc2Nc2ccc(O)cc2)c1`, the growth was -29.5% (active) with SK-MEL-2 melanoma; 23.1% with EKVX NSCLC; 24.9% in the experiment on SN12C renal; 14.6% with UO-31 renal; 3.86% (active) in the experiment with TK-10 renal; 9.93% (active) with ACHN renal. Also, the growth was 36.4% in the experiment with CAKI-1 renal, 49.4% in the experiment with A498 renal, 6.32% (active) in the experiment on CCRF-CEM leukemia and 0.253% (active) in the experiment on MOLT-4 leukemia.
In the case of `Cc1ccc(C)c2c1SC1=NNC(Oc3ccc(Cl)cc3)=C(C#N)C(=N)N12`, the growth is 132% with SK-MEL-2 melanoma; 100% in the experiment with EKVX NSCLC; 117% in the experiment with SN12C renal; 85.3% in the experiment on UO-31 renal; 125% in the experiment with TK-10 renal; 90.6% with ACHN renal. The growth in the experiment on CAKI-1 renal was 87.4%; with A498 renal, 87.1%; in the experiment with CCRF-CEM leukemia, 96.8%; with MOLT-4 leukemia, 85.2%.
Regarding `Clc1ccc(-c2cnc3c(-c4ccnc(N5CCNCC5)c4)cnn3c2)cc1`, the growth with SK-MEL-2 melanoma is -57.4% (active); in the experiment with EKVX NSCLC, 80.8%; in the experiment on SN12C renal, 10.9%; in the experiment with UO-31 renal, -42.6% (active); with TK-10 renal it was 1.85% (active); in the experiment with ACHN renal, -0.355% (active). For the same compound, the growth with CAKI-1 renal is -19.2% (active); in the experiment on A498 renal, 92.2%; with CCRF-CEM leukemia it was 0.88% (active); in the experiment with MOLT-4 leukemia it was -5.54% (active).
On to `COc1cc(C2C(C#N)=C(N)Oc3cc4c(cc32)OCO4)cc2c1OCO2` (stereo not given), for which the growth with SK-MEL-2 melanoma is 56.6%; with EKVX NSCLC it was 55.7%; in the experiment with SN12C renal, 35.2%; in the experiment with UO-31 renal, 46.3%; with TK-10 renal, 72.1%; in the experiment with ACHN renal it was 35%. For the same compound, the growth is 60.8% with CAKI-1 renal, 8.65% (active) with A498 renal, 18.2% in the experiment with CCRF-CEM leukemia and 20.3% in the experiment with MOLT-4 leukemia.
Turning to `c1csc(-c2cnc3nonc3n2)c1`, the growth was 105% with SK-MEL-2 melanoma; 101% with EKVX NSCLC; 86.7% in the experiment on SN12C renal; 66.5% in the experiment on UO-31 renal; 128% in the experiment on TK-10 renal; 85.7% in the experiment on ACHN renal. Also, the growth is 90.3% in the experiment on CAKI-1 renal, 88.1% with A498 renal, 79.7% with CCRF-CEM leukemia and 78.9% with MOLT-4 leukemia.
In the case of `Cc1cc(-c2ccccc2)on1`, the growth was 107% in the experiment with SK-MEL-2 melanoma; 103% in the experiment with EKVX NSCLC; 103% in the experiment on SN12C renal; 82.5% in the experiment with UO-31 renal; 110% in the experiment on TK-10 renal; 103% in the experiment on ACHN renal. In addition, the growth with CAKI-1 renal is 98.2%; in the experiment with A498 renal it was 126%; with CCRF-CEM leukemia it was 97.8%; in the experiment on MOLT-4 leukemia, 92.4%.
In the case of `O=C(O/C(=C/c1ccccc1)C(F)(F)F)c1ccccc1`, the growth in the experiment on SK-MEL-2 melanoma is 103%; in the experiment on EKVX NSCLC, 103%; in the experiment with SN12C renal, 99.3%; with UO-31 renal, 102%; in the experiment on TK-10 renal, 103%; with ACHN renal, 110%. Also, the growth with CAKI-1 renal is 99%; with A498 renal it was 88.7%; with CCRF-CEM leukemia, 106%; in the experiment with MOLT-4 leukemia it was 7.51% (active).
On to `CCOC(=O)C1C(=O)C=C(c2ccccc2)CC1c1sc(N(C)Cc2ccccc2)nc1Cl` (stereo not given), for which the growth was 84.4% in the experiment on SK-MEL-2 melanoma; 87.9% in the experiment with EKVX NSCLC; 94.3% in the experiment with SN12C renal; 76.1% in the experiment on UO-31 renal; 107% in the experiment with TK-10 renal; 95.3% in the experiment with ACHN renal. In addition, the growth in the experiment with CAKI-1 renal is 68.7%; in the experiment with A498 renal, 107%; in the experiment on CCRF-CEM leukemia, 84%; with MOLT-4 leukemia, 71.1%.
Turning to `CS(=O)(=O)c1ccc(C(=O)N/N=C/c2ccccc2O)cc1`, the growth with SK-MEL-2 melanoma is 40%; in the experiment on EKVX NSCLC, 25.8%; in the experiment on SN12C renal, 58.7%; in the experiment with UO-31 renal, 18%; in the experiment with TK-10 renal, 45.8%; in the experiment on ACHN renal, 28.3%. The growth with CAKI-1 renal is 34.9%; in the experiment with A498 renal, 75.2%; in the experiment on CCRF-CEM leukemia it was 15.3%; in the experiment with MOLT-4 leukemia it was 9.19% (active).
Turning to `C=C[C@H]1CCC/C=C/[C@@H]2C[C@H](O)C[C@H]2[C@H](O)/C=C/C(=O)O1`, the growth with SK-MEL-2 melanoma is -37.9% (active); in the experiment on EKVX NSCLC, 3.38% (active); in the experiment with SN12C renal, 5.71% (active); in the experiment with UO-31 renal, -11.2% (active); in the experiment on TK-10 renal it was -45.6% (active); with ACHN renal it was 5.96% (active). The growth in the experiment with CAKI-1 renal was -1.92% (active); in the experiment with A498 renal, -48.7% (active); in the experiment with CCRF-CEM leukemia it was 7.38% (active); in the experiment on MOLT-4 leukemia, 0.424% (active).
With `CC(C)[C@@]12C[C@@H](OC(=O)C3CO3)[C@@](C)(O1)[C@@H]1CC[C@@H](C)[C@H]1[C@@H]2OC(=O)/C=C/c1ccccc1` (stereo not given in full), the growth in the experiment on SK-MEL-2 melanoma was 87.9%; with EKVX NSCLC it was 82.3%; in the experiment on SN12C renal it was 58.6%; with UO-31 renal it was -3.56% (active); in the experiment on TK-10 renal, 119%; with ACHN renal, 5.97% (active). The growth with CAKI-1 renal was 51.7%; in the experiment with A498 renal, -31.7% (active); with CCRF-CEM leukemia, 88.5%; in the experiment with MOLT-4 leukemia it was 79.9%.

The values are drawn from PubChem BioAssay (NCI).
